Experimental data as given in the OligoGym collection.

The sequences below were run against C7orf69 (assay: pooled miR-30 sensor sort-seq; sequence = guide strand). Conditions: shRNA.
Further: reference of the scale not given here.

| Sequence | sensor-assay potency score (higher = more potent) |
| --- | --- |
| TAGTTTGACAAAACTTGTAGAG | -0.507 |
| TTCAGCTCTCCTATCCGTGCAA | 0.252 |
| TTTCCATCCATGACCAACTTTT | -0.995 |
| TTGTAGAGAAGTCCAGAGTTAA | -1.47 |
| AAAACTTGTAGAGAAGTCCAGA | -0.425 |
| ATAGTTTGACAAAACTTGTAGA | -0.39 |
| TGATAGTTTGACAAAACTTGTA | -0.512 |
| AAGTCCAGAGTTAAGAACCAGC | -0.81 |
| TTTGCTCTGCATTTGATAGTTT | -0.51 |
| TTGCTCTGCATTTGATAGTTTG | -1.46 |
| TTGATAGTTTGACAAAACTTGT | -1.4 |
| TTTGATAGTTTGACAAAACTTG | -0.171 |

Each sequence was assayed against C8B in the same assay as above. Conditions: shRNA.

| Sequence | sensor-assay potency score (higher = more potent) |
| --- | --- |
| TAAGAGTATAATCTCCTCTCTC | 0.0444 |
| TTTTAGTATGAGAGAATCGTTT | -0.743 |
| TTGTCAGAGAAGTTGCACGGTT | -0.544 |
